Source: PubChem BioAssay (Tox21)
“And” between values parts separate entries of the source, which are not always exact repeats. Identical values can stand only once. Results filed as inconclusive are left out. A structure can be active in one record and inactive in another. The source made the active and inactive calls. Unless noted, calls follow the shape of the dose curve; as a rule, active = well fitted curve in the direction sought with a large enough effect in the repeat runs; inconclusive = weak or mixed curves; inactive = no such curve, though single readings can be large; an effect the other way counts as inactive or inconclusive.

How the values were obtained:
[1] = qHTS assay to identify small molecule antagonists of the progesterone receptor (PR) signaling pathway - cell viability counter screen (AID 1346798); also: series mostly up to about 92 µM; nearly all actives have a fitted effect of over 50% in size
Procedure, shortened: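 Following a 4 hr attachment, PR-UAS-bla HEK293T cells in charcoal-stripped FBS medium were exposed to compounds with R5020 for 16 hr; CellTiter-Glo was added and luminescence read after 30 min at room temperature.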

[2] = qHTS assay to identify small molecule agonists of the progesterone receptor (PR) signaling pathway - cell viability counter screen (AID 1346799; calls by dose curve; also: nearly all actives have a fitted effect of over 45% in size; also: potency is read from the fitted curve at half-maximal effect)
Procedure, shortened: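 Here, 3,000 PR-UAS-bla HEK293T cells per well were treated with compounds for 16 hr after a 6 hr preincubation at 37C and 5% CO2; cell viability is the CellTiter-Glo luminescence signal.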

[3] = qHTS assay to identify small molecule antagonists of the TGF-beta/Smad signaling pathway - cell viability counter screen (AID 1346824); also: nearly all actives have a fitted effect of over 50% in size
Procedure, shortened: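 SBE-bla HEK 293T cells were plated overnight at 37 C, then given compounds in DMSO plus TGF-beta1 (added as 0.25 ng/mL solution) for 5 hr. After the bla read, CellTiter-Glo was added to the same wells and luminescence read after 30 min at room temperature.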

[4] = qHTS assay to identify small molecule agonists of the TGF-beta/Smad signaling pathway - cell viability counter screen (AID 1346829); also: top concentration of the series differs between compounds; nearly all actives have a fitted effect of over 45% in size
Procedure, shortened: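 CellTiter-Glo luminescence readout; SBE-bla HEK 293T cells, overnight plating, compound 5 hr at 37 C/5% CO2, then bla substrate 2 hr RT, then CellTiter-Glo 30 min RT.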

[5] = qHTS assay to identify small molecule agonists of the TGF-beta/Smad signaling pathway (AID 1346859; active = well fitted activation curve with a large enough effect in the signal ratio in the repeat runs, not every such curve was filed as active; the % refers to the signal ratio; also: series mostly up to about 77 µM)
Procedure, shortened: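 Each well held 4,000 SBE-bla HEK 293T cells incubated overnight before compound addition; 5 hr later the cleavable FRET substrate went on for 2 hr at room temperature, and fluorescence was read at two emissions.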

[6] = Human pregnane X receptor (PXR) small molecule agonists, qHTS cell viability counter screen (AID 1346977); also: nearly all actives have a fitted effect of over 50% in size
Procedure, shortened: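 Tox21 qHTS format; PXR-Luc HepG2, 2,000/well, charcoal-stripped FBS 5%. Cpd exposure 24hr. Read: CellTiter-Fluor fluorescence, multiplexed with luciferase.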

[7] = Caspase-3/7 induction in HepG2 cells by small molecules, qHTS assay (AID 1346978); also: nearly all actives have a fitted effect of over 15% in size
Procedure, shortened: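 Wild-type HepG2 cells (2,000/well) were settled 5 h at 37 C, 5% CO2, then exposed to compounds in DMSO for 17 h. Caspase-3/7 activity was read by luminescence 30 min after adding Caspase-Glo 3/7 reagent at room temperature.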

[8] = Caspase-3/7 induction in CHO-K1 cells by small molecules, qHTS cell viability counter screen (AID 1346979); also: nearly all actives have a fitted effect of over 35% in size; also: potency is read from the fitted curve at half-maximal effect
Procedure, shortened: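 CellTiter-Fluor viability check, qHTS format: wild-type CHO-K1, 16hr compound treatment, 1hr reagent incubation, fluorescence read.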

[9] = Caspase-3/7 induction in CHO-K1 cells by small molecules, qHTS assay (AID 1346980); also: nearly all actives have a fitted effect of over 15% in size
Procedure, shortened: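 Wild-type cells were seeded at 1,500 per well and settled 5 hr at 37 C, 5% CO2, then exposed to DMSO-dissolved compounds for 17 hr. Caspase-Glo 3/7 reagent was added, and luminescence was read after 30min at room temperature.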

[10] = Caspase-3/7 induction in HepG2 cells by small molecules, qHTS cell viability counter screen (AID 1346981); also: series mostly up to about 92 µM; nearly all actives have a fitted effect of over 30% in size
Procedure, shortened: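 After a 5-hr attachment period at 37 C and 5% CO2, wild-type HepG2 cells received compounds in DMSO. Sixteen hours later CellTiter-Fluor was dispensed and the fluorescent signal quantified after a further hour.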

[11] = molecular target: Nuclear receptor subfamily 1 group I member 2 (Homo sapiens) (UniProt O75469); assay: Human pregnane X receptor (PXR) small molecule agonists, qHTS assay (AID 1346982); also: nearly all actives have a fitted effect of over 35% in size; also: potency is read from the fitted curve at half-maximal effect
Sequence of Nuclear receptor subfamily 1 group I member 2 (Homo sapiens) (O75469 whole entry, looked up): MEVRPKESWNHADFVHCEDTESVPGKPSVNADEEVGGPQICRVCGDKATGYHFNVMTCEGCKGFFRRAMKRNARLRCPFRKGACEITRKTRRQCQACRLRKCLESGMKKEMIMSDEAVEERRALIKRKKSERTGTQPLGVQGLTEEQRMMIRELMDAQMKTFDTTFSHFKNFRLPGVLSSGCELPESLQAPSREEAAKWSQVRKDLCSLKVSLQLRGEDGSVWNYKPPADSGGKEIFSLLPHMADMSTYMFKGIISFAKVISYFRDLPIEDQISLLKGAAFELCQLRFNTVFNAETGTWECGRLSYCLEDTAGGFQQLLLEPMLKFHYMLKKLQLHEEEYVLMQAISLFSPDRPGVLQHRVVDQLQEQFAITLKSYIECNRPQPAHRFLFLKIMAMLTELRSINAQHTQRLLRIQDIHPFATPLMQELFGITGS
Procedure, shortened: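 Tox21 qHTS; PXR-Luc HepG2; compounds pinned from DMSO; 24 hr, 37 C; ONE-Glo luciferase detection, 30 min room temperature.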

[12] = molecular target: Nuclear receptor subfamily 1 group I member 2 (Homo sapiens) (UniProt O75469); assay: Human pregnane X receptor (PXR) activation by small molecules, qHTS assay (AID 1346985); also: nearly all actives have a fitted effect of over 40% in size
Procedure, shortened: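 DPX-2 cells (HepG2 co-transfected with a PXR response element and a CYP3A4-promoter luciferase construct) were seeded at 2,000 per well, rested 5 hr at 37C, then exposed to DMSO-dissolved compounds for 24 hr. Activation was read as luciferase luminescence.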

[13] = molecular target: Cytochrome P450 2D6 (Homo sapiens) (UniProt P10635); assay: Cytochrome P450 Family 2 Subfamily D Member 6 (CYP2D6) small molecule antagonists: luciferase reporter qHTS assay (AID 1671196); also: nearly all actives have a fitted effect of over 50% in size; also: potency is read from the fitted curve at half-maximal effect
Sequence of Cytochrome P450 2D6 (Homo sapiens) (P10635 whole entry, looked up): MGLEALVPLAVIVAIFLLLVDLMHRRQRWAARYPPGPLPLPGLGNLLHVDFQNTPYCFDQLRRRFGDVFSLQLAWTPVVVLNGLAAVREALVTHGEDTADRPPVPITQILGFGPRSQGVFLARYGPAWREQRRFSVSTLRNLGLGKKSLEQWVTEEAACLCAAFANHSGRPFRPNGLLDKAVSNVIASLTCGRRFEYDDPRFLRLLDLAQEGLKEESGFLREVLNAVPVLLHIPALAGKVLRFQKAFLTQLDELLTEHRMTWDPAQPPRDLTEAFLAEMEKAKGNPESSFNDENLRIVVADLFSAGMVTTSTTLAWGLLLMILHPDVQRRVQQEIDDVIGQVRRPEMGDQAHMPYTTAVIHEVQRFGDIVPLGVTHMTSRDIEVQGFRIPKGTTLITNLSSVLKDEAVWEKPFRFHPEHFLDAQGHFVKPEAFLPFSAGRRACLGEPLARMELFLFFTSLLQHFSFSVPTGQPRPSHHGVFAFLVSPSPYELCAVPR
Procedure, shortened: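 Room-temperature luminescent CYP2D6 activity assay: compound preincubated 10 min with enzyme–substrate mix, NADPH-initiated reaction 1 h, detection reagent 20 min before reading.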

[14] = molecular target: Cytochrome P450 2C19 (Homo sapiens) (UniProt P33261); assay: Cytochrome P450 Family 2 Subfamily C Member 19 (CYP2C19) small molecule antagonists: luciferase reporter qHTS assay (AID 1671197); also: nearly all actives have a fitted effect of over 65% in size; also: potency is read from the fitted curve at half-maximal effect
Sequence of Cytochrome P450 2C19 (Homo sapiens) (P33261 whole entry, looked up): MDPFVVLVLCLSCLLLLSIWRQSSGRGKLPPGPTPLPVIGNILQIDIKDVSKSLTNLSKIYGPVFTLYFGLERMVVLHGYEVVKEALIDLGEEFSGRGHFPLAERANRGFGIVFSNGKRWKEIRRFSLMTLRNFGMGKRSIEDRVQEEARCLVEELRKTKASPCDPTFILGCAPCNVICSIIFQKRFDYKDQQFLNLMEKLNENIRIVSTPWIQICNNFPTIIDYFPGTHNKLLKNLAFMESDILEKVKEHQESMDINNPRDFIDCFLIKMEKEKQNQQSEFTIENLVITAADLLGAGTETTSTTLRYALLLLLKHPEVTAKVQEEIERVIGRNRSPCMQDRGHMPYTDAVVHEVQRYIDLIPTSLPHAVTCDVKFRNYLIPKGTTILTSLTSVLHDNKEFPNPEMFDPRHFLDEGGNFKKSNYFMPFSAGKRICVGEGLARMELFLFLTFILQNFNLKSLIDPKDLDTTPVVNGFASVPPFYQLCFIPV
Procedure, shortened: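 Enzyme-substrate mix with proluciferin substrate (P450-Glo CYP2C19 system) preincubated with compounds 10 min at room temperature; NADPH regeneration solution added, 37C for 1 h; detection reagent stops reaction, luminescence read after 20 min. Ketoconazole positive control.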

[15] = molecular target: Progesterone receptor (Homo sapiens) (UniProt P06401); assay: qHTS assay to identify small molecule agonists of the progesterone receptor (PR) signaling pathway (AID 1346784; calls by dose curve; also: nearly all actives have a fitted effect of over 30% in size)
Sequence of Progesterone receptor (Homo sapiens) (P06401 whole entry, looked up): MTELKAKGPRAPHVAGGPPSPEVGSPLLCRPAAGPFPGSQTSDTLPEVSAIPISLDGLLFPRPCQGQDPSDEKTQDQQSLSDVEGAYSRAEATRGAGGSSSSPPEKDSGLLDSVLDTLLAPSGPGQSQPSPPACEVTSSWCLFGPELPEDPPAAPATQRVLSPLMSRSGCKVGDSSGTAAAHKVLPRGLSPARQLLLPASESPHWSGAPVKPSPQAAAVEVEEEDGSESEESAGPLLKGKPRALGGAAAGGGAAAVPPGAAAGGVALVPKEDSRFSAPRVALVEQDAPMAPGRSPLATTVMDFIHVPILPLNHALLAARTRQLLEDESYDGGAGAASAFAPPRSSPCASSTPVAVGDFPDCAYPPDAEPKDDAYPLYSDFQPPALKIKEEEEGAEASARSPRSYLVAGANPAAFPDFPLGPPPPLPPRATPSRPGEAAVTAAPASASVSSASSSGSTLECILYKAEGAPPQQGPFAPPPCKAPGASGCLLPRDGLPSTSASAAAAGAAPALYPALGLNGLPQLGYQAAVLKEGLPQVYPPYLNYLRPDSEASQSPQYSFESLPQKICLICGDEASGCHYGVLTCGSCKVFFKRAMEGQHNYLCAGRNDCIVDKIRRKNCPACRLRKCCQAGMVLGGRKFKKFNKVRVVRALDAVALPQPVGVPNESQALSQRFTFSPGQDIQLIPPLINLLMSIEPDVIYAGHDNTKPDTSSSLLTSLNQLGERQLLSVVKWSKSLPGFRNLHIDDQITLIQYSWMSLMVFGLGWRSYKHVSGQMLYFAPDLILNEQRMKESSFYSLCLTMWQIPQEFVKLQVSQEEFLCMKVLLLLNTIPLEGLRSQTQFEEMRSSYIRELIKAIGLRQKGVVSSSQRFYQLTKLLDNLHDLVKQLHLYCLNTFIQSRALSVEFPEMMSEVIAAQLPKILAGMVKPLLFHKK
Procedure, shortened: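 Compounds were tested for PR agonism in HEK 293T cells bearing a beta-lactamase gene under UAS control. Treatment lasted 16 hr at 37C; signal came from fluorescence of a FRET substrate.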

[16] = molecular target: Progesterone receptor (Homo sapiens) (UniProt P06401); assay: qHTS assay to identify small molecule antagonists of the progesterone receptor (PR) signaling pathway (AID 1346795; active = well fitted inhibition curve with a large enough effect in the signal ratio in the repeat runs, not every such curve was filed as active; the % refers to the signal ratio)
Procedure, shortened: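 In HEK293T cells bearing the PR-UAS-bla reporter, compound effects on promegestone-driven (1 nM) beta-lactamase expression are assessed after 16 hr using a fluorescent FRET substrate incubated 2 hr at room temperature.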

[17] = molecular target: Nuclear receptor subfamily 1 group I member 2 (Rattus norvegicus) (UniProt Q9R1A7); assay: Rat pregnane X receptor (rPXR) activation by small molecules, qHTS assay (AID 1346983); settings: rPXR luciferase reporter cells, One-Glo luminescence, 24 h; stronger effect = higher value; also: nearly all actives have a fitted effect of over 20% in size
Sequence of Nuclear receptor subfamily 1 group I member 2 (Rattus norvegicus) (Q9R1A7 whole entry, looked up): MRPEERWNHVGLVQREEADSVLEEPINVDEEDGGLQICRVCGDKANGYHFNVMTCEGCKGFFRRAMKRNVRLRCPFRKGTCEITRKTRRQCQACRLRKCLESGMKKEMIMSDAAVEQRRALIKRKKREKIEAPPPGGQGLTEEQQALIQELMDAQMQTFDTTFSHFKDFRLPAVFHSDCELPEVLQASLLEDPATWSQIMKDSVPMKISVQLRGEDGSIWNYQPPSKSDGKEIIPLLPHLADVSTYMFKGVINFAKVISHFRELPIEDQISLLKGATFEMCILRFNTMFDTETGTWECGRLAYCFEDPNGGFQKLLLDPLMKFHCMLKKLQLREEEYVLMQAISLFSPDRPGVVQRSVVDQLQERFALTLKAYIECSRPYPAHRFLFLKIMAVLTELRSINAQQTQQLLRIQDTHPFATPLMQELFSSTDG
Procedure, shortened: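 Cell-based rPXR luciferase reporter assay, 2,000 cells per well, rested 5hr at 37 C before compound addition in DMSO, then 24 hr at 37 C. One-Glo reagent was added and luminescence read after 30 min at room temperature.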

[18] = molecular target: Nuclear receptor subfamily 1 group I member 2 (Homo sapiens) (UniProt O75469); assay: CYP3A4 induction through human pregnane X receptor (PXR) by small molecules, qHTS assay (AID 1346984); also: nearly all actives have a fitted effect of over 40% in size
Procedure, shortened: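 Cells (DPX-2; HepG2 with PXR element plus CYP3A4-promoter luciferase) settled 5hr, then were treated 24hr at 37C. A 3hr, 3uM-final Luciferin-IPA step preceded luminescence measurement with One-Glo.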

[19] = molecular target: Thyrotropin-releasing hormone receptor (Homo sapiens) (UniProt P34981); assay: qHTS assay to identify small molecule antagonists of the thyrotropin-releasing hormone receptor (TRHR) signaling pathway (AID 1346877; active = well fitted inhibition curve with a large enough effect in the repeat runs, not every such curve was filed as active; also: series mostly up to about 51 µM)
Sequence of Thyrotropin-releasing hormone receptor (Homo sapiens) (P34981 whole entry, looked up): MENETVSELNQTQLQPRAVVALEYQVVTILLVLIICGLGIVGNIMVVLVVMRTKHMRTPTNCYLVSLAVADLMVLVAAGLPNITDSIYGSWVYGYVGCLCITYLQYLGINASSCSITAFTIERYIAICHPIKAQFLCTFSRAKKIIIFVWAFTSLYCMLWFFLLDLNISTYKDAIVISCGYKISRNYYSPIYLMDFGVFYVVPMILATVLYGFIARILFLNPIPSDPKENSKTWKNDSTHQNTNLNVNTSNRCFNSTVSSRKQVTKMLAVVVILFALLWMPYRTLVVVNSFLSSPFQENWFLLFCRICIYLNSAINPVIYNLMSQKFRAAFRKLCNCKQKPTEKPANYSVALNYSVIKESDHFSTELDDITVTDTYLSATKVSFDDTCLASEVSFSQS
Procedure, shortened: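 Calcium signal in dye-loaded TRHR/HEK293 cells; compounds added 5 min before TRH (1 nM final); fluorescence monitored 3 min at 1 s steps.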

[20] = molecular target: Thyrotropin-releasing hormone receptor (Homo sapiens) (UniProt P34981); assay: qHTS assay to identify small molecule agonists of the thyrotropin-releasing hormone receptor (TRHR) signaling pathway (AID 1346891; calls by dose curve; also: series mostly up to about 58 µM)
Procedure, shortened: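 Screening of agonists relied on calcium signalling in HEK293 cells expressing human TRHR: dye loading 2 h at 37 °C preceded compound addition and a 3-min fluorescence time course.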
% is scaled to controls: 0 for no effect and ±100 for the full control effect.

C[C@]12C=CC(=O)C=C1CC[C@@H]1[C@@H]2[C@@H](O)C[C@@]2(C)[C@H]1CC[C@]2(O)C(=O)CO
inactive: Potency [1] | Potency [2] | outcome [3] | Potency [4] | outcome [5] | Potency [6] | Potency [7] | Potency [8] | outcome [9] | Potency [10] | Potency [11] | Potency [12] | Potency [13]
78.6 µM (active) and inactive: Potency [14]

CC(C)(Oc1ccc(C2CC2(Cl)Cl)cc1)C(=O)O (stereo not given)
inactive: Potency [15] | outcome [16] | Potency [1] | Potency [2] | outcome [3] | Potency [4] | outcome [5] | Potency [6] | Potency [7] | Potency [8] | outcome [9] | Potency [10] | Potency [11] | max activation [17] -3.49% | outcome [18] | Potency [12] | Potency [13] | Potency [14]

COc1c2occc2cc2ccc(=O)oc12
inactive: Potency [15] | outcome [16] | Potency [1] | Potency [2] | outcome [3] | Potency [4] | outcome [5] | Potency [6] | Potency [7] | Potency [8] | outcome [9] | Potency [10]
active: Potency [11] 61.5 µM and 48.6 µM

NNC(=O)c1ccncc1
inactive: Potency [15] | outcome [16] | Potency [1] | Potency [2] | outcome [3] | Potency [4] | outcome [5] | Potency [6] | Potency [7] | Potency [8] | outcome [9] | Potency [10] | Potency [11]
40 µM (active) and inactive: Potency [13]
active: Potency [14] 15.9 µM and 2.97 µM and 17.4 µM

NS(=O)(=O)c1cc(C(=O)O)c(NCc2ccco2)cc1Cl
inactive: Potency [15] | outcome [16] | Potency [1] | Potency [2] | outcome [3] | Potency [4] | outcome [5] | outcome [19] | outcome [20] | Potency [6] | Potency [8] | outcome [9] | Potency [10] | Potency [11]

Nc1ccn([C@H]2CC[C@@H](CO)O2)c(=O)n1
78.3 µM (active) and inactive: Potency [14]
inactive: Potency [1] | Potency [2] | outcome [3] | Potency [4] | outcome [5] | outcome [19] | outcome [20] | Potency [6] | Potency [7] | Potency [8] | outcome [9] | Potency [10] | Potency [11] | Potency [13]

Cn1cc[nH]c1=S
43.2 µM (active) and inactive: Potency [2]
inactive: Potency [15] | outcome [16] | outcome [3] | Potency [4] | outcome [5] | Potency [6] | Potency [7] | Potency [8] | outcome [9] | Potency [10] | max activation [17] -0.0972% | Potency [12] | Potency [13] | Potency [14]

O=C(O)/C=C\C(=O)O
41.3 µM (active) and inactive: Potency [14]
inactive: Potency [15] | outcome [16] | Potency [1] | Potency [2] | outcome [3] | Potency [4] | outcome [5] | outcome [19] | outcome [20] | Potency [6] | Potency [7] | Potency [8] | outcome [9] | Potency [10]
25.2 µM (active) and inactive: Potency [13]

O=C(O)CS
inactive: Potency [1] | Potency [2] | outcome [3] | Potency [4] | outcome [5] | outcome [19] | outcome [20] | Potency [6] | Potency [7] | outcome [9] | Potency [10] | Potency [11] | Potency [13] | Potency [14]
inactive and 61.6 µM (active): Potency [8]
